Measured values published in PubChem BioAssay (NCI).
About 83,000 compounds went through this panel and 20% of them were active in at least one assay; those are over-represented in the sample as a whole.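 Treatment: one concentration, 48 hours, 96-well format. Scoring: percent growth, with anything below 10 considered active.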 Values without a mark were called inactive. The source made the active and inactive calls.

Tests used:
Test in all cases: NCI-60 one-dose screen, 48 h (100 = growth as untreated, 0 = no growth, -100 = all killed)
Details in all cases: 10 µM unless noted
SR leukemia = system: SR leukemia
RPMI-8226 leukemia = system: RPMI-8226 leukemia
OVCAR-8 ovarian = system: OVCAR-8 ovarian
OVCAR-5 ovarian = system: OVCAR-5 ovarian
OVCAR-4 ovarian = system: OVCAR-4 ovarian
SK-OV-3 ovarian = system: SK-OV-3 ovarian
IGROV1 ovarian = system: IGROV1 ovarian
OVCAR-3 ovarian = system: OVCAR-3 ovarian
HS 578T breast = system: HS 578T breast
NCI/ADR-RES ovarian = system: NCI/ADR-RES ovarian
T-47D breast = system: T-47D breast
MDA-MB-435 melanoma = system: MDA-MB-435 melanoma
SW-620 colon = system: SW-620 colon
MCF7 breast = system: MCF7 breast
HCT-116 colon = system: HCT-116 colon
HCC-2998 colon = system: HCC-2998 colon
KM12 colon = system: KM12 colon

| Structure (SMILES) | growth (SR leukemia) | growth (RPMI-8226 leukemia) | growth (OVCAR-8 ovarian) | growth (OVCAR-5 ovarian) | growth (OVCAR-4 ovarian) | growth (SK-OV-3 ovarian) | growth (IGROV1 ovarian) | growth (OVCAR-3 ovarian) | growth (HS 578T breast) | growth (NCI/ADR-RES ovarian) | growth (T-47D breast) | growth (MDA-MB-435 melanoma) | growth (SW-620 colon) | growth (MCF7 breast) | growth (HCT-116 colon) | growth (HCC-2998 colon) | growth (KM12 colon) |
| --- | --- | --- | --- | --- | --- | --- | --- | --- | --- | --- | --- | --- | --- | --- | --- | --- | --- |
| COc1cccc(C2C(C#N)=C(N)Oc3cc(OCCCCCC[P+](c4ccccc4)(c4ccccc4)c4ccccc4)ccc32)c1 (stereo unspecified) | -48.8% (active) | -36.4% (active) | 1.01% (active) | -2.3% (active) | 2.58% (active) | -33.5% (active) | -55.8% (active) | -81.3% (active) | -16.5% (active) | 85.2% | -32.9% (active) | -77.6% (active) | -31.7% (active) | -39.2% (active) | -81% (active) | -68.6% (active) | -77% (active) |
| COC(=O)N/N=C/c1c[n+]([O-])c2ccccc2[n+]1[O-] | 93.4% | 94.3% | 90.8% | 108% | 103% | 29.9% | 102% | 111% | 126% | 102% | 20.4% | 96.4% | 103% | 93.6% | 104% | 104% |  |
| O=C1OCC2=C1C(c1cccc([N+](=O)[O-])c1)c1cc3c(cc1N2CCO)CCC3 (stereo unspecified) | 15.2% | 17% | 5.88% (active) | 43.5% | 40% | 27% | 25.9% | -1.17% (active) | 21.9% | 3.57% (active) | 65.9% | -34.9% (active) | 22.2% | 20% | 7.18% (active) | 6.84% (active) | 15.7% |
| COCCn1cc(-c2csc(-c3cn(C)c4ccc(F)cc34)n2)c2cccnc21 | 33.8% | 67.7% | 71.3% | 80.7% | 47.8% | 92.6% | 93.9% | 76% | 63.1% | 58.6% | 25.2% | 40.8% | 37.6% | 25.9% | 75.5% | 49.6% |  |
